In the library only some 0.67% were active in any assay of this set; here they are far more common.
RN4220 kill = kills Staphylococcus aureus RN4220 | inhibition, % (test concentration not listed) | 330,000 compounds, 0.33% hits | S. aureus RN4220 growth, OD600, 16 h | AID 1259311; in the data active = inhibition above about 85%;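 also: plate controls were untreated cells for no effect and reference antibiotic for full effect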
TcdB inh = TcdB glycohydrolase inhibition; P18177; TcdB glycohydrolase enzymatic assay, plate reader; inhibition, % at 9.99 µM; 350,000 compounds, 0.24% hits; in the data active = inhibition above about 10%
Target sequence (P18177 whole entry, looked up): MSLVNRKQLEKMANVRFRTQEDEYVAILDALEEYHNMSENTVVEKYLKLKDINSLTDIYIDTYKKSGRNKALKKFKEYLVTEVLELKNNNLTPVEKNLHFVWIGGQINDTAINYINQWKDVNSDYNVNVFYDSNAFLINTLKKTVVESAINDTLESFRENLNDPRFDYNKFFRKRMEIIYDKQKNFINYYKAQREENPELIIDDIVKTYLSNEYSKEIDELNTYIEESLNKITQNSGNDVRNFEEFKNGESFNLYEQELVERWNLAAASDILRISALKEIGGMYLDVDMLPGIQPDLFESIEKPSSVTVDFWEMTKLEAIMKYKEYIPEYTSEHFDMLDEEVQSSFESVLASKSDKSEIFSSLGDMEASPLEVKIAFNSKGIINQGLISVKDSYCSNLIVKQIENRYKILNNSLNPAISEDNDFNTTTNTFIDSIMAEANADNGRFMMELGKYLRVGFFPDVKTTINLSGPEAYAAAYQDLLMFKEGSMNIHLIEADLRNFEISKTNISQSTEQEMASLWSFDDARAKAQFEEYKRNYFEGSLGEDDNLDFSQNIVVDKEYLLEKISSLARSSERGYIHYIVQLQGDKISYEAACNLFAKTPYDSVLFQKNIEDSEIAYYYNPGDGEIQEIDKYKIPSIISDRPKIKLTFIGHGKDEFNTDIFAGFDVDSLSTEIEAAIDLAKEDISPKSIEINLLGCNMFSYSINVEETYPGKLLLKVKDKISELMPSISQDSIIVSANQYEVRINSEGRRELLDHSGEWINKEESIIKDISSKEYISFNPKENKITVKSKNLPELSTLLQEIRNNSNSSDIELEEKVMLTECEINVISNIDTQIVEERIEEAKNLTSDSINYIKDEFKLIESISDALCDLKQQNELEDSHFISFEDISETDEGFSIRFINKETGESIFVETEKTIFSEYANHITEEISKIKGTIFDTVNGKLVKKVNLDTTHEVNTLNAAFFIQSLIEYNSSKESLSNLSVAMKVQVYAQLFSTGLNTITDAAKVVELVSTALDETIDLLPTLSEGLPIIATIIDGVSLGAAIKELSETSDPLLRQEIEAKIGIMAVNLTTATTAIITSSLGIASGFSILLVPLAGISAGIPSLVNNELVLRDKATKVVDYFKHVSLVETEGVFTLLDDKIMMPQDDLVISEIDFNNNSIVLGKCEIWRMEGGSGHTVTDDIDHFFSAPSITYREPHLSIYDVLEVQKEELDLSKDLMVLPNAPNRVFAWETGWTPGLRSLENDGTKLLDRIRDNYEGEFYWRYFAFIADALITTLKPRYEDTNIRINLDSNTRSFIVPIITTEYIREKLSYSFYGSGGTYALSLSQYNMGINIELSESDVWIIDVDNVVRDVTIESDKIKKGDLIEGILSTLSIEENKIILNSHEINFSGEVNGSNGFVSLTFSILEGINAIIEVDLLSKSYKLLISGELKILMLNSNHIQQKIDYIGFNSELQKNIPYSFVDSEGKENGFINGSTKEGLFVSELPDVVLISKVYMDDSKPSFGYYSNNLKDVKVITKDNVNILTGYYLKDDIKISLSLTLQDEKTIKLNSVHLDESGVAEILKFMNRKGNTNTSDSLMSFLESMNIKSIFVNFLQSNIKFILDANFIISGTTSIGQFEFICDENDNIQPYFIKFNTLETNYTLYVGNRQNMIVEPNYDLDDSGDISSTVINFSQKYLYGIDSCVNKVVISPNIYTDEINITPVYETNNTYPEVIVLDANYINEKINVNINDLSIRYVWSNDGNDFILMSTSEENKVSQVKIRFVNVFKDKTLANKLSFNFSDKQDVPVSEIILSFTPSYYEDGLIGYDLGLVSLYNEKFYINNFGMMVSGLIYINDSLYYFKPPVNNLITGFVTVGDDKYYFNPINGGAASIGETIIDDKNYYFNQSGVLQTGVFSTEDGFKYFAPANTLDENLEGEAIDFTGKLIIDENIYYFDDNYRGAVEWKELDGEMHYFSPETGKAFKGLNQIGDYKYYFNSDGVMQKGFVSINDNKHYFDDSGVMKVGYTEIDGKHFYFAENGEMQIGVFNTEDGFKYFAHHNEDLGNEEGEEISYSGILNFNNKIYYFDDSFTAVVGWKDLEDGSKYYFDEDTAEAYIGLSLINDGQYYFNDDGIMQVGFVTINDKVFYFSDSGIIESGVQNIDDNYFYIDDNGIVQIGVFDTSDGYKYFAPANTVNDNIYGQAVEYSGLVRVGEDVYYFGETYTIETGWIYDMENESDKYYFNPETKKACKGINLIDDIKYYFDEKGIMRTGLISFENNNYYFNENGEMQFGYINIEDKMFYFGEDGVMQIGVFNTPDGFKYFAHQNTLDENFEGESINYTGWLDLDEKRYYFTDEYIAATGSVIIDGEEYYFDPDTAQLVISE
ugtP null kill = kills S. aureus RN4220 lacking UgtP; S. aureus RN4220 ugtP deletion, OD600 growth, 16 h; growth inhibition, % (test concentration not listed); 330,000 compounds, 0.54% hits; in the data active = growth inhibition above about 68%;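 also: plate controls were untreated wells for no effect and antibiotic for full effect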
Vc quorum ag-1 = induces V. cholerae light production without autoinducers | AID 588436 | V. cholerae BH1578 lux reporter, luminescence, 6 h | activation, % at 18.7 µM | 350,000 compounds, 0.16% hits; in the data active = activation mostly above about 9.7%, no sharp cut-off
Vc quorum ag-2 = inducers of V. cholerae quorum light production without autoinducers; shares compounds with Vc quorum ag-1; V. cholerae BH1578 lux reporter, luminescence, 6 h; activation, % at 50 µM; 620 tested, under 10 active; call rule not given here
Numbers without * were called inactive.

Results for CN(C)c1nc(N)ncc1-c1ccc(Oc2ccccc2)cc1 ?
RN4220 kill: 1; TcdB inh: 0; ugtP null kill: -1; Vc quorum ag-1: 53*; Vc quorum ag-2: 7

How did Cc1cccc(OC(C)C(=O)NC2CCS(=O)(=O)C2)c1C (stereo not given) do in these assays?
RN4220 kill: -2; ugtP null kill: -8; Vc quorum ag-1: 23; Vc quorum ag-2: 1

What do the screens show for `Cc1ccc(C(=O)N2C3CN(C)C(=O)[C@@]2(C)C2C(=O)N(Cc4ccccc4)C(=O)C32)cc1` (stereo not given in full)?
RN4220 kill: 6; ugtP null kill: -3

What do the screens show for `COC(=O)c1sc2ncccc2c1OCc1cccc(Cl)c1`?
RN4220 kill: 10; ugtP null kill: -9; Vc quorum ag-1: 0

How did Cc1ccc(Cn2c(O)c(N=O)c3ccccc32)cc1 do in these assays?
RN4220 kill: 4; TcdB inh: 1; ugtP null kill: -3; Vc quorum ag-1: 20

How did C#CCNC(=O)C1=CC(C(C)(C)C)CC(OCCCCO)O1 (stereo not given) do in these assays?
RN4220 kill: 3; ugtP null kill: -3

How did OCC1CCCN(C(=S)Nc2ccc(OC(F)F)cc2)C1 (stereo not given) do in these assays?
TcdB inh: -8; Vc quorum ag-1: 0

Results for C[C@H](NC(=O)c1ccco1)C(=O)Nc1ccc(S(=O)(=O)N2CCCC2)cc1 ?
RN4220 kill: 0; ugtP null kill: 7; Vc quorum ag-1: 14; Vc quorum ag-2: 18

What do the screens show for `COc1ccccc1NS(=O)(=O)c1cccc(C(=O)NCC(c2ccco2)N2CCCCC2)c1` (stereo not given)?
RN4220 kill: 4; TcdB inh: 0; ugtP null kill: 10; Vc quorum ag-1: 14; Vc quorum ag-2: 0

Results for CC(C)CCOc1cccc(OCC(=O)N(C)C2CCS(=O)(=O)C2)c1 (stereo not given) ?
RN4220 kill: 2; ugtP null kill: -8; Vc quorum ag-1: 7; Vc quorum ag-2: 2

What do the screens show for `COc1cccc(-c2ccc3c(c2)[C@@H]2[C@@H](CCN2C(=O)CN2CCOCC2)[C@@H](CO)N3)c1`?
TcdB inh: 1

How did COc1ccc(S(=O)(=O)N2CCCCC2)cc1NC(=O)c1ccc(OC)c(OC)c1 do in these assays?
RN4220 kill: 2; TcdB inh: 1; ugtP null kill: 3; Vc quorum ag-1: 14; Vc quorum ag-2: 0

What do the screens show for `CCCc1cc(Nc2ccccc2OCC)n2ncnc2n1`?
RN4220 kill: 1; ugtP null kill: 4; Vc quorum ag-1: 3; Vc quorum ag-2: 1

How did CC(=NNC(=O)c1ccccc1)c1c(C)[nH]n(-c2ccccc2)c1=O do in these assays?
RN4220 kill: 8; ugtP null kill: -7

Results for COC(=O)c1sc2ncccc2c1OCc1c(Cl)cccc1Cl ?
RN4220 kill: 7; ugtP null kill: -8; Vc quorum ag-1: 14; Vc quorum ag-2: 1

Results for CCCc1cc(=O)[nH]c(Nc2ccc(N3CCCCC3)cc2)n1 ?
RN4220 kill: -4; ugtP null kill: 0; Vc quorum ag-1: active; Vc quorum ag-2: inactive

How did O=C(O)c1cc(NN=C/C(Cl)=C/c2ccccc2)ccc1Cl do in these assays?
RN4220 kill: 1; ugtP null kill: -6

How did COc1ccc(S(=O)(=O)N2CCSC2c2ccc(N)cc2)cc1 (stereo not given) do in these assays?
RN4220 kill: 6; ugtP null kill: -1; Vc quorum ag-1: 12; Vc quorum ag-2: 0

What do the screens show for `O=c1c2ccccc2nc(COc2ccccc2)n1N=Cc1ccco1`?
RN4220 kill: 23; ugtP null kill: -2

How did Cc1ccc(/C=C(\NC(=O)c2ccccc2)C(=O)NC(Cc2ccccc2)C(=O)O)cc1 (stereo not given) do in these assays?
RN4220 kill: 4; ugtP null kill: 4; Vc quorum ag-1: inactive

What do the screens show for `O=C(NCc1nc(-c2ccccc2)no1)c1cccs1`?
RN4220 kill: -1; TcdB inh: 0; ugtP null kill: 3; Vc quorum ag-1: 179*; Vc quorum ag-2: 45

Results for CC1CN(C(C)CO)C(=O)c2cccc(NS(=O)(=O)c3cccs3)c2OC1CN(C)Cc1ccc(C(F)(F)F)cc1 (stereo not given) ?
RN4220 kill: 7; ugtP null kill: 1

What do the screens show for `CCN1CCN(C(=O)c2ccc(COc3ccc(Cl)cc3)o2)CC1`?
RN4220 kill: -8; ugtP null kill: 0; Vc quorum ag-1: 12; Vc quorum ag-2: 1

What do the screens show for `Nc1ccccc1-[n+]1c(-c2ccccc2)cc(-c2ccccc2)cc1-c1ccccc1`?
RN4220 kill: 0; TcdB inh: 1; ugtP null kill: -10; Vc quorum ag-1: -2

What do the screens show for `CC(=O)c1cccc(NC(=O)COC(=O)Cc2ccc(Cl)cc2)c1`?
RN4220 kill: 1; TcdB inh: 0; ugtP null kill: 1; Vc quorum ag-1: 14; Vc quorum ag-2: 0

What do the screens show for `CC12CCC(=O)N1C(C(=O)NNC(=O)COc1ccc(Br)cc1)CS2` (stereo not given)?
RN4220 kill: 1; TcdB inh: 1; ugtP null kill: 0; Vc quorum ag-1: 12; Vc quorum ag-2: 0

What do the screens show for `O=C(c1cc(-c2ccc3c(c2)OCO3)on1)N1CCN(c2ccc(F)cc2)CC1`?
RN4220 kill: 2; ugtP null kill: 0; Vc quorum ag-1: 12; Vc quorum ag-2: 0

How did COC(=O)c1c(-c2ccc(OC)cc2)sc2ccc(-c3ccc4c(c3)OCO4)cc12 do in these assays?
RN4220 kill: 1; TcdB inh: 0; ugtP null kill: 6; Vc quorum ag-1: inactive

Results for COC(=O)c1cnn(-c2nc(-c3ccccc3)cs2)c1N ?
RN4220 kill: 3; TcdB inh: 1; ugtP null kill: -6; Vc quorum ag-1: 70*; Vc quorum ag-2: 0

What do the screens show for `CCn1c(SCC(=O)Nc2ccc3c(c2)OCCO3)nnc1-c1ccccn1`?
RN4220 kill: 0; ugtP null kill: 3; Vc quorum ag-1: 12; Vc quorum ag-2: 0

What do the screens show for `Cc1ccc(CN2C(=O)CCC2C(=O)NCCN(CC(C)C)CC(C)C)cc1` (stereo not given)?
RN4220 kill: -11; ugtP null kill: 1; Vc quorum ag-1: 12; Vc quorum ag-2: 0

What do the screens show for `Cc1cc(=O)[nH]c(CN2CCC(c3ccccc3)CC2)n1`?
RN4220 kill: -2; TcdB inh: 0; ugtP null kill: 1; Vc quorum ag-2: 1

Results for CCCS(=O)(=O)N1CCC(C(=O)N2CCN(C(=O)OCC)CC2)CC1 ?
RN4220 kill: -16; ugtP null kill: -6; Vc quorum ag-1: 15*; Vc quorum ag-2: 0

How did CC(=O)C1=C(C)N(CC2CC2)C(=O)NC1c1ccccc1 (stereo not given) do in these assays?
RN4220 kill: 1; ugtP null kill: -11

Bioassay records from PubChem.
